The record followed here is PubChem BioAssay (NCI).

Compounds without any hit were thinned out: in the full panel of roughly 83,000, 20% have a hit.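 For each line, cells grew in 96-well plates with the test compound present at a single concentration for 48 hours.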 A number with no mark means an inactive call. Activity calls are given as the source filed them. The calls were made as follows: active = growth percent below 10; inactive = the rest.

Holding throughout (test): NCI-60 one-dose screen, 48 h (100 = growth as untreated, 0 = no growth, -100 = all killed)
What all share (details): 10 µM unless noted

Assay [1] has as its system SR leukemia.
For assay [2], the system named is OVCAR-8 ovarian.
For assay [3], the system named is OVCAR-5 ovarian.
The subject of assay [4] is OVCAR-4 ovarian.
Assay [5] deals with SK-OV-3 ovarian.
The test system of assay [6] is IGROV1 ovarian.
The test system of assay [7] is OVCAR-3 ovarian.
Assay [8] deals with HS 578T breast.
Assay [9] concerns NCI/ADR-RES ovarian.
In assay [10] the test system is T-47D breast.
Assay [11] has as its system BT-549 breast.
For assay [12], the system named is MDA-MB-435 melanoma.
Assay [13] concerns SW-620 colon.
Assay [14] has as its system MCF7 breast.
For assay [15], the system named is HCT-116 colon.
The subject of assay [16] is HCC-2998 colon.
Assay [17] has as its system KM12 colon.

In the case of `Cc1nn(-c2ccccc2)c(-n2ccnc2)c1/C=N/Nc1nc(-c2ccc(F)cc2)cs1`, the growth in [1] was 49%; in assay [2] it was 76.1%; in assay [3] it was 105%; in assay [4], 56%; in [5], 81.4%; in [6], 87.4%. In addition, the growth was 84.8% in [7]; 82.9% in assay [8]; 79.2% in assay [9]; 31.1% in assay [10]; 75.3% in assay [11]; 85.2% in assay [12]. The growth in [13] was 88.4%; in assay [14], 72.3%; in [15] it was 67.8%; in assay [16], 104%; in assay [17], 90.4%.
Take `COc1ccccc1/C=C1\Oc2cc(OCCN3CCC(Cc4ccccc4)CC3)ccc2C1=O`: the growth was 5.96% (active) in assay [1]; 81.2% in [2]; 89.3% in assay [3]; 93.2% in assay [4]; 106% in assay [5]; 82.6% in assay [6]. Moreover, the growth is 98% in assay [7]; 82.8% in assay [8]; 89.2% in [9]; 85.8% in assay [10]; 85.4% in assay [11]; 91.1% in assay [12]. Besides, the growth in [13] is 69.1%; in [14] it was 80.1%; in [15], 73.9%; in assay [16], 37.9%; in assay [17], 91.7%.
On to `CCCCCCn1c(-c2ccc(C(=O)O/N=C(\N)c3ccc4c(c3)OCO4)cc2)nc(-c2ccccc2)c1-c1ccccc1`, for which the growth is -26.3% (active) in assay [1]; 17.7% in assay [2]; 43.2% in assay [3]; 39.6% in assay [4]; 98.7% in assay [5]; -68.5% (active) in [6]. The growth in [7] was 32.4%; in assay [8], 4.78% (active); in assay [9], -52.8% (active); in assay [10], -11.9% (active); in [11], 43.5%; in assay [13], 37.8%. Further, the growth in assay [14] was 7.05% (active); in assay [15], 2.68% (active); in assay [16], 44%; in assay [17], 31.8%.
Consider `COc1cc(C2CC(c3ccc(N(C)C)cc3)=NN2C(C)=O)cc(OC)c1OC` (configuration not stated), for which the growth in [1] is -17.2% (active); in assay [2] it was 38.9%; in assay [3], 54.5%; in assay [4], 51.5%; in assay [5] it was 24.9%; in [6], 30.4%. Also, the growth was -38.2% (active) in [7]; 0.792% (active) in assay [8]; -24.4% (active) in [9]; 31.7% in assay [10]; 45.1% in [11]; -65.6% (active) in assay [12]. Also, the growth is 10.7% in [13]; 11.5% in assay [14]; 20.6% in [15]; 24.9% in assay [16]; 10.8% in assay [17].
Take `CN(C)CCCNc1nc2ccccc2c2c(=O)c3cc(F)ccc3sc12`: the growth in [1] was -37.9% (active); in [2], 45.3%; in assay [3], 73.7%; in assay [4], 36.6%; in assay [5], 78.1%; in assay [6], 40.5%. The growth is 26% in assay [7]; 46.7% in [8]; 43% in [9]; 43.1% in assay [10]; 100% in [11]; -79.7% (active) in assay [12]. Further, the growth is -51.4% (active) in assay [13]; 18.5% in [14]; -47% (active) in assay [15]; -80.4% (active) in [16]; 3.81% (active) in assay [17].
In the case of `CNCCCNc1nc2ccccc2c2c(=O)c3cc(OC)ccc3sc12`, the growth in [1] is -30.2% (active); in assay [2] it was 72.7%; in assay [3], 92.2%; in [4] it was 61.2%; in assay [5], 84.9%; in assay [6], 68.1%. For the same molecule, the growth in assay [7] was 75.7%; in [8], 75%; in assay [9], 80.6%; in assay [10], 81.7%; in assay [11], 89.2%; in [12], 37.3%. The growth in assay [13] was -50.3% (active); in [14] it was 59.4%; in [15], 10.3%; in assay [16], -71% (active); in [17], 35.3%.
As to `COc1ccc(C2C(C#N)=C(N)Oc3c2sc2c(C)cccc32)cc1` (configuration not stated), the growth in assay [1] is 15.4%; in assay [2], 22.6%; in assay [3], 23.5%; in [4] it was 50.1%; in [5] it was 67.4%; in [6] it was 23.3%. The growth in assay [7] was 4.88% (active); in assay [8], 18.6%; in [9], 4.33% (active); in [10], 46.9%; in assay [11], 25.1%; in [13], 26%. Also, the growth was 10.8% in assay [14], 13.2% in assay [15], 11% in [16] and 11.7% in [17].
As for `CCc1cccc2c3c(sc12)C(c1ccc(F)cc1)C(C#N)=C(N)O3` (configuration not stated), the growth in assay [1] was 27.3%; in assay [2], 32.9%; in [3] it was 32.6%; in [4], 60.4%; in [5], 78.5%; in [6], 31.1%. The growth was 10.9% in assay [7]; 26.7% in assay [8]; 14% in assay [9]; 42.1% in assay [10]; 19.7% in assay [11]; 30.3% in assay [13]. Further, the growth is 16.1% in [14], 17.7% in assay [15], 15.4% in assay [16] and 25.1% in assay [17].
In the case of `O=C(Nc1ccc(Cl)cc1F)c1cc(Cl)ccc1O`, the growth was -21.2% (active) in assay [1]; 8.56% (active) in [2]; 19.7% in assay [3]; 17.9% in assay [4]; 9.05% (active) in [5]; 8.98% (active) in assay [6]. The growth was 2.51% (active) in assay [7]; -13.9% (active) in assay [8]; 3.01% (active) in assay [9]; 0.896% (active) in assay [10]; -25.3% (active) in [11]; -11.4% (active) in assay [12]. Further, the growth is 5.92% (active) in assay [13]; 2.27% (active) in assay [14]; -25.5% (active) in assay [15]; 8.54% (active) in assay [16]; -23.6% (active) in assay [17].
As for `Cc1cccc2c3c(sc12)C(c1ccc(Cl)cc1)C(C#N)=C(/N=C/c1ccc(Cl)cc1)O3` (configuration not stated), the growth was 24.1% in assay [1]; 25% in assay [2]; 24.6% in [3]; 52.9% in assay [4]; 59% in [5]; 21.9% in assay [6]. The growth in assay [7] is -2.5% (active); in assay [8] it was 14.3%; in assay [9] it was 9.29% (active); in assay [10], 51%; in assay [11], 22.7%; in [13] it was 26.1%. The growth in assay [14] is 9.92% (active); in assay [15], 13.4%; in assay [16] it was 16.2%; in assay [17], 9.86% (active).
As for `C/C(=N/NC(N)=S)c1sc(Nc2cccc(Cl)c2)nc1C`, the growth in assay [1] was 90.1%; in assay [2], 97.5%; in assay [3], 86.8%; in [4], 63.6%; in assay [5], 116%; in [6], 86%. The growth in assay [7] was 76.8%; in assay [8], 88.2%; in [9], 86.7%; in assay [10], 30.9%; in assay [11] it was 84.1%; in [12], 84.5%. Further, the growth in assay [13] was 81.8%; in assay [14], 76.1%; in assay [15], 74.4%; in assay [16], 107%; in assay [17], 87.8%.
Regarding `CCCCCCCCCCCCCCCCCCOc1ccc(CC(=O)OCC[N+]2(C)CCCCC2)cc1`, the growth in assay [1] is 102%; in assay [2] it was 96.9%; in [3], 100%; in assay [4], 86.8%; in assay [5] it was 104%; in assay [6], 92.6%. Moreover, the growth in assay [7] is 101%; in assay [8], 108%; in assay [9], 104%; in assay [10], 92.6%; in assay [11] it was 112%; in assay [13], 96.2%. Moreover, the growth in assay [14] was 91%; in assay [15], 57.7%; in [16] it was 97.4%; in [17], 101%.
As for `Cc1cccc(NC2=C(Cl)C(=O)c3nc(C)ccc3C2=O)c1`, the growth was 1.13% (active) in assay [1]; 6.03% (active) in assay [2]; -43% (active) in assay [3]; -97.5% (active) in [4]; 74.5% in [5]; -54.1% (active) in assay [6]. Further, the growth is -31.8% (active) in assay [7]; -16.5% (active) in [8]; 13.8% in [9]; -50.2% (active) in [10]; 3.34% (active) in assay [11]; -13.7% (active) in [13]. Further, the growth is -57.8% (active) in [14], -47.6% (active) in assay [15], 3.47% (active) in [16] and 33.5% in assay [17].
Consider `Cc1ccc(-c2nc(N3CCN(C(=O)c4ccc(OC(F)(F)F)cc4)CC3)c3ccccc3n2)cc1`, for which the growth in assay [1] was 78.5%; in [2] it was 90.3%; in assay [3] it was 97.8%; in assay [4], 106%; in assay [5] it was 99.3%; in assay [6] it was 85.6%. Further, the growth in [7] was 93.9%; in assay [8], 79.1%; in assay [9], 84.4%; in [10], 61.7%; in assay [11], 91.9%; in assay [12] it was 92.5%. The growth in assay [13] was 97%; in [14], 92.9%; in [15] it was 85.3%; in [16], 97.1%; in assay [17] it was 93%.
Take `CCOC(=O)c1cn2ncnc(Oc3ccc(NC(=O)NCCN(C)C)c(Cl)c3)c2c1C`: the growth is -13.1% (active) in assay [1]; 78.9% in [2]; 91.6% in [3]; 82.4% in assay [4]; 94.1% in assay [5]; 78.7% in assay [6]. The growth in assay [7] was 75%; in assay [8], 85.6%; in assay [9], 88.7%; in [10] it was 45.8%; in assay [11], 77.8%; in assay [12], 46.1%. Besides, the growth was 31.5% in assay [13]; 61.6% in assay [14]; 36.4% in assay [15]; 80.2% in assay [16]; 93.3% in [17].
For `CCCCOc1nc2c(C)cccc2cc1-c1cc(-c2ccc(Cl)cc2)nc(-c2ccc(Cl)cc2)c1`, the growth is 92.2% in assay [1]; 97.4% in [2]; 96.6% in assay [3]; 110% in [4]; 103% in assay [5]; 105% in [6]. Besides, the growth in assay [7] was 111%; in assay [8] it was 92.4%; in [9], 108%; in assay [10], 99%; in assay [11], 101%; in [12], 102%. Further, the growth is 98.4% in assay [13]; 96.9% in [14]; 99.5% in assay [15]; 108% in [16]; 97.7% in [17].
Take `COc1ccc(NC2=C(Br)C(=O)C(C)=C(C)C2=O)cc1`: the growth in assay [1] was 2.06% (active); in [2], -29.7% (active); in assay [3] it was 102%; in [4], -99.6% (active); in assay [5], 69.4%; in [6], 41.3%. For the same molecule, the growth in assay [7] is 60.3%; in assay [8], 96.9%; in [9], 80.6%; in [10] it was -33.9% (active); in assay [11], 101%; in assay [13] it was 98.9%. Further, the growth in [14] was 63.5%; in assay [15], 14.1%; in assay [16] it was 99.6%; in assay [17] it was 94.8%.
